Consider 3 compounds from PubChem BioAssay.

By viability is commonly meant a read-out of living cells in per cent, often relative to untreated cells. Broadly, the inhibition is the drop in the measured response relative to a control, in per cent.

Assay [1] is described as follows: P. berghei load reduction in hepatocytes – cell-based, HepG2, luciferase luminescence, HepG2 viability, primary screen (AID 624349; in the data active = parasite load remaining mostly below about 12%, no sharp cut-off; inactive = mostly above about 10%;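 also: 100% = mean of DMSO negative control wells on the same plate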). Conditions: P. berghei liver stage in HepG2, luciferase luminescence, concentration not given here; parasite load remaining: stronger effect = lower value; viability: measured here: HepG2 viability without parasites.
Assay [2] can be described thus: signal quenchers or enhancers, Cy5 substrate/SSB – biochemical, NIH Clinical Collection, E. coli SSB, artefact control for HCV NS3 helicase inhibitor project (AID 743268). Conditions: Cy5-oligo bound E. coli SSB, fluorescence interference.
For assay [3], the system named is Hepatitis C virus NS3 helicase. The experiment in a line: blockers of NS3h binding to DNA – biochemical, fluorescence polarization, NIH Clinical Collection, primary screen (AID 743270). Conditions: NS3 helicase binding to Cy5-dT15 DNA, stronger effect = higher value, concentration not given here. For orientation: Fluorescence polarisation rises when a labelled molecule tumbles more slowly, as on binding a larger partner.

Assay [4] has as its target Single-stranded DNA-binding protein (Escherichia coli (strain K12)) (UniProt P0AGE0). The experiment in a line: SSB-ssDNA binding inhibitors – biochemical, fluorescence polarization, NIH Clinical Collection, counter-screen for HCV NS3 helicase inhibitor project (AID 743271; in the data active = inhibition above about 28%). Conditions: E. coli SSB-DNA binding, stronger effect = higher value, concentration not given here.
The nature of assay [5]: compounds distorting NS3 helicase fluorescence signal – biochemical, NIH Clinical Collection, artefact control for HCV NS3 helicase inhibitor project (AID 743272).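 Also: HCV NS3 helicase with a Cy5 labelled single stranded DNA probe.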 The settings on record: fluorescence interference counterscreen, HCV NS3 helicase assay; stronger effect = lower value. For orientation: The purpose of a counterscreen is to sort out artefacts and off-target activity.
Assay [6] is described as follows: Wnt pathway potentiators raising nuclear beta-catenin – imaging, WNT3A-conditioned medium, mouse C2C12, NPC library, primary screen (AID 1117326; in the data active = nuclear beta-catenin stimulation mostly above about 4.2%, no sharp cut-off; inactive = mostly below about 10%). The settings on record: stronger effect = higher value.
A short description of assay [7]: stimulators of insulin release from INS-1E, primary screen, cell-based, 5 mM glucose, NPC library (AID 1117329;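 active = compound raises insulin release from rat beta cells at 5 mM glucose, no numeric limit stated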). Conditions: rat INS-1E insulin secretion, at 10 µM, stronger effect = higher value.
Assay [8] in a line: growth inhibition of GSK3B-pretreated HCT116 cells – cell-based, CellTiter-Glo, 0.2 to 20 µM (AID 1117336;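 active = compounds lowering colon cancer cell viability after pretreatment blocking the GSK3B kinase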). Conditions: HCT116 viability after GSK3B inhibitor, at 20 µM, stronger effect = higher value. A general note: ATP-based viability assays read luminescence as a measure of living cells.
A short description of assay [9]: inhibition of endothelial tube formation, primary screen, imaging, VEGF stimulated, CD31 staining, tube area, NPC library (AID 1117340;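 active = compound that reduces growth-factor-driven endothelial tube area in a mixed cell culture, no cutoff stated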). The settings on record: VEGF-stimulated ADSC/ECFC co-culture, at 10 µM, stronger effect = higher value.
Assay [10] in a line: GLP1 release stimulators, primary, NCI-H716, NPC library (AID 1117341;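 active = compound raises GLP1 secretion from the human gut endocrine cells, with no numeric limit stated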). Conditions: NCI-H716 cells, at 10 µM, stronger effect = higher value.
Assay [11] in a line: HCT116 colon cancer cell growth inhibition, primary screen, CellTiter-Glo luminescence, NPC library (AID 1117342;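 active = compounds that lower survival of HCT116 colon cancer cells in the luminescence readout, no numeric limit stated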). The settings on record: at 20 µM (top of the series).
A short description of assay [12]: reduced SW480 viability measured with CellTiter-Glo, NPC library, primary (AID 1117343;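 active = compounds that lower viability of the colon cancer cells in the luminescence readout, with no numeric limit stated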). The settings on record: CellTiter-Glo luminescence; at 20 µM (top of the series).
Assay [13] can be described thus: NPC library primary testing for decreased DLD-1 cell viability via CellTiter-Glo (AID 1117346;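 active = compounds that lower survival of DLD-1 colon cancer cells in the luminescence readout, no cutoff given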). The settings on record: DLD-1 viability, CellTiter-Glo luminescence; at 20 µM (top of the series).
Assay [14] deals with 6-phosphogluconate dehydrogenase, decarboxylating (Homo sapiens) (UniProt P52209). Put plainly: inhibition of human phosphogluconate dehydrogenase – biochemical, recombinant enzyme, NADPH absorbance, primary screen (AID 1159550;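 active = at least 20% inhibition of 6-phosphogluconate dehydrogenase activity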). The settings on record: recombinant 6PGD, NADPH absorbance 341 nm; at 10 µM; stronger effect = higher value.
A short description of assay [15]: viability loss with induced miR-34 in A549 – imaging, A549 dox-inducible miR-34, nuclei and caspase counts, primary screen (AID 1347080;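 active = compounds whose cell count with miR-34 switched on is under 0.7 times the count with it off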). The settings on record: A549 miR-34 inducible, Hoechst nuclei count, 48 h.
The nature of assay [16]: MELAS cybrid and Rieske KO viability enhancers – cell-based, MELAS cybrids, Rieske KO mouse fibroblasts, CellTiter-Glo, primary screen (AID 1508586;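 active = mean z-score across replicates of 1.96 or higher in either the MELAS or the Rieske mutant cell line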;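 also: z relative to plate mean and SD of compound and empty wells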). The settings on record: low glucose.
Assay [17] deals with NAD(+) hydrolase SARM1 (Homo sapiens) (UniProt Q6SZW1). Put plainly: blocking NAD cleavage by SARM1 SAM-TIR – cell lysate, NAD-Glo luminescence (AID 1508614;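 active = compound whose remaining NAD level is above about 45 nM, limit read from the data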;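 also: higher remaining NAD means stronger inhibition of SARM1 NADase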). Conditions: SAM-TIR HEK293T lysate NADase, at 1 µM, stronger effect = higher value.
Assay [18] concerns the target Mitogen-activated protein kinase 7 (Homo sapiens) (UniProt Q13164). Put plainly: Gal4-ERK5 driven luciferase induction – cell-based, HTS, primary screen (AID 1508626;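 active = luciferase signal above three times the same-plate solvent-only control wells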;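 also: luciferase driven by Gal4-ERK5 fusion binding five Gal4 sites before minimal TATA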). The settings on record: HeLa Gal4-ERK5 transactivation, 18 h, at 5 µM, stronger effect = higher value.
The subject of assay [19] is F380Y. The experiment in a line: BK channel mutant inhibitors and activators – cell-based, U2OS BacMam, thallium flux, beta subunits, selectivity assay, profiling panel (AID 1259406;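 active = thallium flux through the channel raised or lowered by more than 3 SD from vehicle-only wells, actives on both sides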;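 also: initial slope of Thallos dye fluorescence rise after thallium is added; log ratio against the mean of 0.3% DMSO vehicle wells on the same plate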). Conditions: U2OS BacMam BK variants, at 30 µM.
A short description of assay [20]: EMT-state selective cytotoxicity in co-culture – imaging, PC-3E GFP, TEM4-18 mCherry, primary screen (AID 1345086;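 active = compounds killing one labelled cell type while sparing the other, by normalised counts and ratio limits, not self-fluorescent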;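 as to all read-outs here: cells exposed to compound for 72 h before imaging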;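 as to red/green cell ratio (normalised): normalised mesenchymal count divided by normalised epithelial count so high means epithelial killing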). Conditions: PC-3E GFP / TEM4-18 mCherry co-culture, imaging cell counts, at 1 µM; for red/green cell ratio (normalised): actives lie on both sides, counts scaled to control wells, 1 = unselective.
[21] abbreviates: MELAS cybrid survival, CellTiter-Glo 48 h, stronger effect = higher value.
Where [22] appears, read: Rieske KO mouse fibroblast survival, CellTiter-Glo 72 h.
The mark [23] stands for this setting: measured here: epithelial PC-3E GFP cell survival.
The mark [24] stands for this setting: measured here: mesenchymal TEM4-18 mCherry cell survival.

Values joined by “and” are separate entries in the source; they are usually repeats but may differ in a detail not shown here. Identical values can stand only once. Active and inactive are the calls of the source. Unless noted, no rule for the calls is given here.

Sequence of 6-phosphogluconate dehydrogenase, decarboxylating (Homo sapiens) (P52209 whole entry, looked up): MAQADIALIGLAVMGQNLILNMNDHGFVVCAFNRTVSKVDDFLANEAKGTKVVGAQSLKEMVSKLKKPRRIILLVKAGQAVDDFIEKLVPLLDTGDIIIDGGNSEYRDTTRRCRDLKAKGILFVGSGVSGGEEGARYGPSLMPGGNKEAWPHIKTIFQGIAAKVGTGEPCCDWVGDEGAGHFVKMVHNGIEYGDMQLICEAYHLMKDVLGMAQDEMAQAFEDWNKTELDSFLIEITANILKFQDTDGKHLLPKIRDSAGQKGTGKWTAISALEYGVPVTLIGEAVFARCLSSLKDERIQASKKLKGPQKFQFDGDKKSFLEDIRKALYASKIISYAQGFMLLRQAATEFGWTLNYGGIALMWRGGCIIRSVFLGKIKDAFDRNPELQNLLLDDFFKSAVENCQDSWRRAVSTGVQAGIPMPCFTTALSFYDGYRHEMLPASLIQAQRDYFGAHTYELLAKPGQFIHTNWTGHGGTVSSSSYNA
Sequence of NAD(+) hydrolase SARM1 (Homo sapiens) (Q6SZW1 whole entry, looked up, the tested form may be a part): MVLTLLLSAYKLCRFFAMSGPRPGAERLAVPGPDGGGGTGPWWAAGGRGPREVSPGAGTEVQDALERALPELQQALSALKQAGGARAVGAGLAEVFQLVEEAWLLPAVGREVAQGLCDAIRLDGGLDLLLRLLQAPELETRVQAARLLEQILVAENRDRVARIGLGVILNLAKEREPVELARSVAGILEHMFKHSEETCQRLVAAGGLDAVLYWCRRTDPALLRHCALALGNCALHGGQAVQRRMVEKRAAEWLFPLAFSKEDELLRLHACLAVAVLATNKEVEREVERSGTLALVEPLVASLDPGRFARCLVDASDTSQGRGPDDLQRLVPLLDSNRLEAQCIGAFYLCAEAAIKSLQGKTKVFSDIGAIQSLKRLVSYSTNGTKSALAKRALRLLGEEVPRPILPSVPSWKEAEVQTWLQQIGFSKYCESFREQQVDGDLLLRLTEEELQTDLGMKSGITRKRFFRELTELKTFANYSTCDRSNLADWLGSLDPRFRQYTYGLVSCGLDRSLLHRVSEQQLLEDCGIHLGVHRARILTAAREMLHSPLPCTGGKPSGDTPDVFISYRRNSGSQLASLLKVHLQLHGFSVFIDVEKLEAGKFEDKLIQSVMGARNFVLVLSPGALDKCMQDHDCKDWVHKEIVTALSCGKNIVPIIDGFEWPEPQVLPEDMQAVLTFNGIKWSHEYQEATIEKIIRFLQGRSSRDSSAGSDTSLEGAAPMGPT
Sequence of Mitogen-activated protein kinase 7 (Homo sapiens) (Q13164 whole entry, looked up, the tested form may be a part): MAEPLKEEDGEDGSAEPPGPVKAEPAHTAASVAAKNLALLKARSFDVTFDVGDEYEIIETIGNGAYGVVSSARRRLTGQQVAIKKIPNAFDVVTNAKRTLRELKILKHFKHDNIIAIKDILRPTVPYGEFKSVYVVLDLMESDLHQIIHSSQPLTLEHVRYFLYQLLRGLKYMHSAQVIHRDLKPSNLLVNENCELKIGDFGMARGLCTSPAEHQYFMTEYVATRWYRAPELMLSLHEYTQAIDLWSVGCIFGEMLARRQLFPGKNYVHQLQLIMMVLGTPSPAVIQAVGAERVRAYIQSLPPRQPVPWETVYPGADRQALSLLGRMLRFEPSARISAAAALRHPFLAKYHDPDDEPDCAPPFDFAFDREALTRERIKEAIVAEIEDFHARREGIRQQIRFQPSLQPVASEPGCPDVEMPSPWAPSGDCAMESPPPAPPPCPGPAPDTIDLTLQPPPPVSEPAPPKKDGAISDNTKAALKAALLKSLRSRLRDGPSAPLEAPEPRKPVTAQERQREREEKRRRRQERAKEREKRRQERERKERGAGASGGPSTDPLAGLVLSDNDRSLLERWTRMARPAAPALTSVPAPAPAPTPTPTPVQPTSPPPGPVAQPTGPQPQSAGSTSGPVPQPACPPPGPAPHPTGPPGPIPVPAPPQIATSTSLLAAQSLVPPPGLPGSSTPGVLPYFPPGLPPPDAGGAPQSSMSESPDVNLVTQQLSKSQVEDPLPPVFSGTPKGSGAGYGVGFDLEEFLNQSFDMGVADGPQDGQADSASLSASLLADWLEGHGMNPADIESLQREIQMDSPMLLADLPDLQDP

Take `C[C@@H]1C[C@H]2[C@@H]3CCC4=CC(=O)C=C[C@]4(C)[C@@]3(F)[C@@H](O)C[C@]2(C)[C@@]1(O)C(=O)CO`: in assay [1], the parasite load remaining was 76.8% (inactive) and 55.7% (inactive). For the same compound, the viability in assay [1] is 86.4% and 108%. Also, the figures for the fluorescence ratio in assay [2] and in [5] were 1.05 (inactive) and 1 (inactive), respectively. Besides, the results for the inhibition in [3], in [4] and in assay [14] were -3.18% (inactive), 0.29% (inactive) and 0.502% (inactive), respectively. For the same compound, the nuclear beta-catenin stimulation in assay [6] (at 10 µM) was -0.3% (inactive); in [6] (stimulation, at 2 µM), -1.3%. The insulin secretion stimulation in [7] was 8.4% (inactive). In assay [8], the viability decrease is -0.1% (inactive). The tube area decrease in [9] was -12.9% (inactive). The GLP1 secretion stimulation in assay [10] is 4.4% (inactive). In addition, in assay [11], the inhibition of viability is -7% (inactive). Also, the results for the viability decrease (inhibition) in assay [12] and in assay [13] were -0.8% (inactive) and 5.8% (inactive), respectively. Besides, the fold change in [15] (stronger effect = lower value, cell number ratio, induced over uninduced) is 0.906 (inactive) and 0.84 (inactive) and 0.875 (inactive); in assay [15] (measured here: relative caspase fold change +Dox/-Dox), 1.6 and 0.779 and 1.31. Further, the cell count in assay [15] (measured here: total cells with miR-34 induction, stronger effect = lower value) was 7720 and 3310 and 7020; in assay [15] (measured here: total cells without miR-34 induction), 8520 and 3940 and 8020. The z-score in assay [16] (setting [21]) was 0.843 (inactive); in assay [16] (setting [22]), 0.569. Further, the remaining NAD in [17] is 10 nM (inactive). Also, the luciferase signal in [18] is 100 AU (inactive). Besides, the log fold change Tl+ flux in assay [19] is 0.096 (inactive).
With `Nc1c2c(nc3ccccc13)CCCC2`, the fluorescence ratio was 0.95 (inactive) in assay [2] and 0.85 (inactive) in assay [5]. The inhibition in assay [3] was -4.36% (inactive); in [4] it was -0.1% (inactive); in [14], -0.369% (inactive). Moreover, the nuclear beta-catenin stimulation in assay [6] (at 10 µM) was 1.3% (inactive); in assay [6] (stimulation, at 2 µM), 2.2%. For the same compound, the insulin secretion stimulation in assay [7] was 32.7% (active). Besides, the viability decrease in assay [8] is 2.75% (inactive). For the same compound, the tube area decrease in assay [9] is 19% (inactive). Further, in assay [10], the GLP1 secretion stimulation is 13% (inactive). The inhibition of viability in assay [11] is 4.9% (inactive). In addition, the viability decrease (inhibition) in [12] was 22.5% (inactive); in assay [13], 3.1% (inactive). For the same compound, the red/green cell ratio (normalised) in assay [20] is 1.47 (inactive). The normalised cell number was 0.89 in assay [20] (setting [23]) and 1.3 in assay [20] (setting [24]). Also, the z-score was 0.221 (inactive) and 0.852 (inactive) in assay [16] (setting [21]); 0.161 and -0.102 in [16] (setting [22]). In addition, in assay [17], the remaining NAD is 10 nM (inactive). Further, the luciferase signal in assay [18] was 164 AU (inactive). Besides, the log fold change Tl+ flux in assay [19] is 0.0646 (inactive).
Take `Nc1nc2ccc(OC(F)(F)F)cc2s1`: the fluorescence ratio in assay [2] is 0.95 (inactive); in assay [5], 0.87 (inactive). In addition, the values for the inhibition in assay [3], in assay [4] and in assay [14] were -5.94% (inactive), -0.87% (inactive) and 2.66% (inactive), respectively. Further, the nuclear beta-catenin stimulation was 0.7% (inactive) in [6] (at 10 µM) and -0.8% in assay [6] (stimulation, at 2 µM). For the same compound, the insulin secretion stimulation in assay [7] was -2.4% (inactive). Besides, the viability decrease in assay [8] was 32.5% (inactive). In addition, the tube area decrease in assay [9] is 34% (inactive). Also, the GLP1 secretion stimulation in assay [10] was 0.6% (inactive). For the same compound, the inhibition of viability in [11] is 21.7% (inactive). Further, the figures for the viability decrease (inhibition) in assay [12] and in assay [13] were 88.8% (active) and 47.1% (inactive), respectively. Besides, the red/green cell ratio (normalised) in assay [20] was 1.07 (inactive). In addition, the normalised cell number in [20] (setting [23]) stood at 1.04; in assay [20] (setting [24]) it was 1.11. The z-score was 0.0258 (inactive) and 0.56 (inactive) and -1.11 (inactive) in assay [16] (setting [21]); 0.111 and -0.202 and -1.33 in [16] (setting [22]). For the same compound, in [17], the remaining NAD was 10 nM (inactive).
